Data as given in PubChem BioAssay (Tox21).
Where “and” joins values, the source holds several entries; their conditions need not be identical. Equal values may be shown once. Records with an inconclusive call do not appear. Entries that show only a call come without a potency. More than one record can exist for a structure, and the calls need not agree. Calls of active or inactive are those of the source. Calls come from the whole dose curve; as a rule, active = well fitted activation curve with a large enough effect in the repeat runs; inconclusive = weak or mixed curves; inactive = flat fitted curve, though single readings scatter.
Potency is the fitted concentration of half-maximal effect.

Experiment: A CellTox Green Cytotoxicity Assay to monitor cytotoxicity in HepG2 cells - 24 hour (AID 1224878); note: nearly all actives have a fitted effect of over 45% in size
Conditions: CellTox Green fluorescence; series mostly up to 76.8 µM; cytotoxicity: at the top concentration
Description: National Center for Advancing Translational Sciences [NCATS]
NIH Chemical Genomics Center [NCGC]
U.S. Environmental Protection Agency [EPA]
National Institutes of Environmental Health Sciences [NIEHS]
National Toxicology Program [NTP]
Cell-based models are critical for drug discovery. Determining the natural cytotoxic effects resulting from test compounds is an essential research activity. A CellTox Green Cytotoxicity Assay to monitor cytotoxicity in real time of continues cell culture during 40 hours of the compound treatment was used to screen Tox21 10K library compounds in HepG2 cells. CellTox Green Cytotoxicity Assay is a nonlytic, homogeneous, biofluorescent method to measure cytotoxicity in cell culture after experimental manipulation. The assay system uses a proprietary asymmetric cyanine dye that is excluded from viable cells but preferentially stains the dead cell's DNA. […] Viable cells produce no appreciable increases in fluorescence. Therefore, the fluorescence signal produced by the binding interaction with dead cell DNA is proportional to cytotoxicity.
The mixture of HepG2 cell suspension and reagents were dispensed at 600cells/6 ul/well in 1536-well tissue culture treated black solid bottom plates using a Multidrop dispenser. After the assay plates were incubated at a 37 C/5% CO2 incubator for 5 hours, 23 nL of compounds dissolved in DMSO, positive and negative controls was transferred to the assay plate by a pintool work station. The plates were incubated at 37 C for 40 hours. The fluorescence intensity were measured at 0h, 8h, 16h, 24h, 32h and 40h time points using ViewLux plate reader during compound treatment.
With `Cc1cccc([N+](=O)[O-])c1` the Potency was “inactive”. With `O=C(NC(=O)c1c(F)cccc1F)Nc1cc(Cl)c(OC(F)(F)C(F)C(F)(F)F)cc1Cl` (stereo not given) the Potency was “inactive”. With `OC(O)C(Cl)(Cl)Cl` the Potency was “inactive”. With `CC(C)(C)OOC(=O)c1ccccc1` the “cytotoxicity” value was -10.3% (inactive). With `Cc1ccc(N)cc1Cl` the Potency was “inactive”. For `CCOC(=O)c1ccccc1C(=O)OCC`, the Potency was “inactive”. With `CCCN(CCC)N=O` the Potency was “inactive”. In the case of `O=c1ccc(=O)[nH][nH]1`, the Potency is reported as “inactive”. With `CC1OC(C)OC(C)O1` (stereo not given) the Potency was “inactive”. In the case of `Cc1cc(-c2cc(C)c(N)c(C)c2)cc(C)c1N`, the “cytotoxicity” value is reported as -4.02% (inactive). In the case of `CN(C)CCO`, the Potency is reported as “inactive”. With `Clc1cccc(Cl)c1Cl` the Potency was “inactive”. For `CC(C)OC(=O)Nc1ccccc1`, the Potency was “inactive”. For `C=C(C)CCl`, the Potency was “inactive”. In the case of `Nc1ccc(Cc2ccc(N)cc2)cc1`, the Potency is reported as “inactive”. For `CC(C)(C)OOC(C)(C)C`, the Potency was “inactive”. With `O=[N+]([O-])c1ccccc1` the Potency was “inactive”. In the case of `CCCCCCCCCCCC#N`, the Potency is reported as “inactive and 45.2 µM (active)”. For `CCCN(CCC)c1c([N+](=O)[O-])cc(C(F)(F)F)cc1[N+](=O)[O-]`, the Potency was “inactive”. In the case of `NCCc1ccc(O)cc1`, the Potency is reported as “inactive”. For `c1ccc2c(c1)oc1ccccc12`, the “cytotoxicity” value was -0.795% (inactive). With `C#CCN(C)[C@H](C)Cc1ccccc1` the Potency was “inactive”. For `[N-]=[N+]=[N-]`, the Potency was “inactive”. For `CCC12COCN1COC2`, the “cytotoxicity” value was 0.445% (inactive). In the case of `Clc1ccccc1Cl`, the “cytotoxicity” value is reported as 0.731% (inactive). With `O=S(=O)(c1ccc(Cl)cc1)c1cc(Cl)c(Cl)cc1Cl` the Potency was “inactive”. In the case of `COP(N)(=O)SC` (stereo not given), the Potency is reported as “inactive”. With `CC(Oc1ccc(Cl)cc1Cl)C(=O)O` (stereo not given) the Potency was “inactive”. With `CC(C)OC(=O)Nc1cccc(Cl)c1` the Potency was “inactive”. With `O=Cc1cccc(Oc2ccccc2)c1` the Potency was “inactive”. With `O=c1[nH]c2ccccc2c(=O)o1` the “cytotoxicity” value was 24% (inactive). In the case of `Cc1ccccc1O`, the Potency is reported as “inactive”. In the case of `CCCCN(CCCC)SN(C)C(=O)Oc1cccc2c1OC(C)(C)C2`, the Potency is reported as “inactive”. For `CCNc1nc(NC(C)(C)C)nc(SC)n1`, the Potency was “inactive”. In the case of `CCN(CC)c1ccccc1`, the Potency is reported as “inactive”. With `Nc1ccccc1C(=O)O` the Potency was “inactive”. For `CN(C)N=O`, the Potency was “inactive”. With `CCc1cccc(C)c1N(C(=O)CCl)C(C)COC` (stereo not given) the Potency was “inactive”. For `CN=C=S`, the Potency was “inactive”. With `CCC[N+](=O)[O-]` the Potency was 24.1 µM (active) and inactive.
